Screening results as filed in PubChem BioAssay.
The list is not random: actives were taken first. Their share in the collection is about 8.3%.
Gal4-VP16 FLuc: Gal4-VP16 reporter inhibition counter-screen | AID 2546 | Drosophila S2 Gal4-VP16 UAS-luciferase, luminescence, 20 h | 3.5% of 310,000 active | Potency, µM (titrated, usually from 53.6 µM), most hits filed as inhibitors;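 further: Gal4-VP16 expression switched on by copper sulfate through the metallothionein promoter; nearly all actives have a fitted effect of over 50% in size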
Chronic BCR inh: inhibitors of chronic active B-cell receptor signaling; ABC-DLBCL IkBa-CBG/CBR reporter, luminescence ratio, 4 h; Potency, µM (titrated, usually from 46.1 µM), actives largely listed as inhibitors; 0.05% of 340,000 active; active means well fitted inhibition curve with a large enough effect in the signal ratio, with a control signal flat, not every such curve was filed as active; inconclusive means small, poorly fitted or top-dose-only effect, or effect the other way, or a change in a side signal; the % refers to the signal ratio
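Compounds up to 46 uM were incubated four hours with TMD8 cells whose green CBG68 luciferase is fused to IkappaBalpha; red CBR luminescence normalised the signal, and concentration-effect curves were fitted to fusion, red and ratio data.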
Giardia kill: kills Giardia lamblia | Giardia lamblia trophozoite viability | 0.15% of 340,000 active | activity change, % at 7.66 µM, hits read low; in the data active means activity change below about -80%; inconclusive means between about -30% and that limit;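 further: parasites exposed to compound for two days anaerobically before the ATP read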
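Luminescent ATP signal served as the viability read-out, measured 15-30 min after adding ATP detection reagent to trophozoites that had been incubated with compounds for 48 hrs at 37 deg C anaerobically at 100 cells/well.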
SW480 rerep: inducers of DNA re-replication in SW480 colon cancer cells | SW480 DNA re-replication, Hoechst DNA content imaging, 48 h | Potency, µM (titrated, usually from 46.1 µM), actives largely listed as activators | 1.8% of 340,000 active; further: nearly all actives have a fitted effect of over 55% in size
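Cells (250 per well) received 23 nL compound or DMSO by pin tool and were kept 48 hr at 37 C, 5% CO2. Nuclei were then stained with Hoechst for 40 min and scanned for DNA content.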
MCF10A rereplic: inducers of DNA re-replication in MCF 10A breast cells | Potency, µM (top dose mostly 46.1 µM), usual class: activators | MCF 10A DNA re-replication, Hoechst nuclear intensity, 48 h | AID 624296 | 2.9% of 350,000 active; further: nearly all actives have a fitted effect of over 50% in size
RORg inh: blocks mouse ROR gamma transcriptional activity; 5.4% of 310,000 active; Drosophila S2 Gal4-RORgamma UAS-luciferase reporter, 20 h; Potency, µM (doses to about 53.6 µM), hits mostly inhibitors; further: nearly all actives have a fitted effect of over 60% in size
Target sequence (P51450 whole entry, looked up, the tested form may be a part): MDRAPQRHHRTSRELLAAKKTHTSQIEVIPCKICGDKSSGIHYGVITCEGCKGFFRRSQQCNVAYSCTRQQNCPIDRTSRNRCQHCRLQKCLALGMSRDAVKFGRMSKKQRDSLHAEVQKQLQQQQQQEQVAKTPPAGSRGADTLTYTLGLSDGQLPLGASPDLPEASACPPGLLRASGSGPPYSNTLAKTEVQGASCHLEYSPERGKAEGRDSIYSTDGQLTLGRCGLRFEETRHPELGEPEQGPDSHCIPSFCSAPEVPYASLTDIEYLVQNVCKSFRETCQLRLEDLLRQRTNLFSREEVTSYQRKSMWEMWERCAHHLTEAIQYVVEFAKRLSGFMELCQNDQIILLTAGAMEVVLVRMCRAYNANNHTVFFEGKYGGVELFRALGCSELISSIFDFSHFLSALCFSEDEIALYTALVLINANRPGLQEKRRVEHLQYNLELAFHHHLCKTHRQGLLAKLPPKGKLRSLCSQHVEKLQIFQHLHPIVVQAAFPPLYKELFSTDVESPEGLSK
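ROR gamma transcriptional activity was tracked as Gal4-UAS luciferase output in stably transfected Drosophila Schneider cells, with compound added 1 hr before 700 uM copper sulfate induction and a 20 hr ambient-temperature incubation.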
Hits are given with their value; i = inactive; ? = inconclusive; nt = not tested or not shown; ! = a repeat was not active; [ ] = another dose, or the depositor's remark. Unless noted, the call rests on the fitted dose curve; in most records, active means well fitted curve in the direction sought with a large enough effect; inconclusive means small, poorly fitted or top-dose-only effect, or another doubt; inactive means no such curve, though single readings can be large; an effect the other way counts as inactive or inconclusive.

SMILES	Gal4-VP16 FLuc	Chronic BCR inh	Giardia kill	SW480 rerep	MCF10A rereplic	RORg inh
COc1ccc(S(=O)(=O)N2CCC(C(=O)Nc3ccccc3N3CCCCC3)CC2)cc1OC	i	i	i	i	i	i
CCCNC(=O)C(Cc1ccccc1)NC(=O)c1cccc([N+](=O)[O-])c1 (stereo not drawn)	nt	i	i	i	?	nt
Cc1ccc(O)c(/C=N/NC(=O)Cc2ccc(Cl)cc2)c1	0.631µM	i	i	i	i	0.631µM
CN(Cc1cn(C)nc1-c1ccc(Oc2ccccc2)cc1)Cc1cnc2ccccn12	?	i	i	i	23µM	10µM
Cc1ccccc1OCC(=O)N1N=C(C(F)(F)F)CC1(O)C(C)(C)C (stereo not drawn)	?	?	i	i	i	?
CCOc1ccc(CCN2C(=O)C3C4C=CC(C4)C3C2=O)cc1OCC (stereo not drawn)	i	i	i	i	i	?
Cc1cc(COc2ccccc2)oc1C(=O)O	6.3µM	?	i	i	i	5µM
O=S1(=O)C=C(Sc2nc3cc(Cl)ccc3o2)c2ccccc21	2.5µM	6.3µM	i	?	?	5.6µM
O=C(O)c1ccc(-c2nc(-c3ccccc3)c(-c3cccs3)[nH]2)cc1	i	?	i	i	i	i
CC1C/C(=N\NC(=S)NCc2ccccc2)CC(C)(C)C1 (stereo not drawn)	2.8µM	i	i	i	i	1.3µM
O=C(O)CC1(CC(=O)Nc2ccc(C(F)(F)F)cc2)CCCC1	i	?	i	i	i	i
N#C[C@H]1C(O)C(O)c2ccccc2N1C(=O)c1ccccc1 (stereo partly drawn)	nt	nt	i	i	i	nt
COc1ccc(CNC(=S)Nc2ccccc2-c2ccccc2)cc1	7.1µM	i	nt	nt	nt	2µM
O=C(Nc1cccnc1Cl)c1ccc(Cl)c([N+](=O)[O-])c1	i	i	?	23µM	i	i
CCNc1ccc(Br)cc(C(=O)/C=C/c2c(Cl)cccc2Cl)c1=O	?	i	i	?	23µM	10µM
CC(=O)Oc1ccccc1C(=O)C=Cc1cccc([N+](=O)[O-])c1	nt	nt	i	?	5.8µM	nt
C/C=C(\C)C(=O)OC1[C@H](OC(C)=O)C2(CO)C(CC1(C)C)C1=CCC3C4(C)CCC(O[C@@H]5O[C@H](C(=O)O)[C@@H](O[C@@H]6O[C@H](CO)[C@@H](O)[C@H](O)[C@H]6O)[C@H](O)[C@H]5O[C@H]5O[C@H](CO)[C@@H](O)[C@H](O)[C@H]5O)[C@](C)(CO)C4CCC3(C)[C@]1(C)C[C@H]2O (stereo partly drawn)	nt	nt	i	i	6.5µM	nt
CC1CCN(c2oc(-c3cccc4ccccc34)nc2C#N)CC1	i	i	i	i	10µM	i
CCOc1ccc(NC(=S)Nc2ccc(OCC)cc2)cc1	i	i	i	?	?	10µM
COc1ccc(N2C(=O)C3CCCN3C2=S)cc1 (stereo not drawn)	i	i	i	i	i	i
CCOc1ccc(NC(=S)Nc2cc(C)[nH]n2)cc1	7.1µM	i	i	i	i	3.2µM
COC(=O)N/N=C\c1ccc(OC/C=C/c2ccccc2)c(OC)c1	i	i	i	i	i	i
CC(=O)n1cc(Nc2ccc([N+](=O)[O-])cc2)c2ccccc21	i	i	i	?	i	i
CCOC(=O)c1cnn(-c2cc(C(C)(C)C)nc3c(-c4ccccc4)c(C)nn23)c1N	i	i	i	i	i	i
CCC(=O)Nc1cccc(NC(=S)NC(=O)c2ccc(C)cc2)c1	i	i	i	i	i	i
SMILES	Gal4-VP16 FLuc	Chronic BCR inh	Giardia kill	SW480 rerep	MCF10A rereplic	RORg inh
Cc1ccccc1C(=O)NC(=S)N(Cc1ccccc1)c1ccccn1	nt	i	i	i	i	nt
COCCN1C(=O)c2ccc(C(=O)Nc3nccs3)cc2C1=O	i	?	i	1.2µM	?	i
COc1ccccc1NC(=O)Nc1nc2ccc(S(N)(=O)=O)cc2s1	i	?	i	i	?	i
CCOC(=O)N/C(N)=N/c1nc2ccccc2s1	28.2µM	?	i	i	i	?
Cc1ccccc1C(=O)NC(=S)Nc1ccccc1[N+](=O)[O-]	?	i	i	i	i	6.3µM
CC(C)C(=O)Nc1cccc(NC(=S)NC(=O)c2ccc3c(c2)OCO3)c1	i	i	i	i	i	i
COc1ccc(Br)cc1/C=C/c1ccc2cccc(O)c2n1	?	?	i	?	i	4.5µM
CCn1c(SCC(=O)NCc2ccco2)nnc1-c1cccs1	?	?	i	i	i	11µM
COc1ccc2nc(N(Cc3cccnc3)C(=O)c3ccc(Cl)cc3)sc2c1	nt	i	nt	nt	nt	nt
Cc1c(CN(C)Cc2cn(C)nc2-c2ccccc2F)[nH]c2ccccc12	i	?	i	?	18µM	i
COc1ccccc1N1CCN(C(=O)C2CCCN(S(=O)(=O)c3ccc4c(c3)CCCN4C(C)=O)C2)CC1 (stereo not drawn)	7.94µM	i	i	?	i	i
C=CCNC(=O)c1sc(-c2ccccc2)nc1C	?	i	i	?	i	?
CCCCCCn1cc(C(=O)O)c(=O)c2ccccc21	i	i	i	i	i	i
Cc1cccc(C(=O)n2c(=S)nc3ccccn32)c1	3.16µM	?	?	i	i	2.51µM
COc1ccc(C)cc1NC(=S)NC(C)c1ccc(OC)c(OC)c1 (stereo not drawn)	10µM	i	?	i	i	2.8µM
O=C(CSc1nc(=O)n(CCN2CCOCC2)c2c1CCC2)Nc1cccc(Cl)c1	nt	i	nt	nt	nt	nt
COc1cc(C=O)ccc1OCCCOc1ccccc1C(=O)O	6.3µM	i	i	i	i	1.4µM
COc1ccc(C2CC(c3ccc(OC)cc3O)=NN2C(=O)c2ccccc2)cc1 (stereo not drawn)	i	i	i	i	?	i
COc1cc(OCc2ccccc2)c(C(=O)/C=C/c2ccc3c(c2)OCO3)c(OC)c1OC	nt	nt	i	?	15µM	nt
O=C1c2cccc3cccc(c23)C(=O)N1Cc1ccccc1	i	?	i	i	i	i
COc1ccc(CN(CCC#N)C(=S)NC(=O)c2ccccc2)cc1	0.562µM	?	i	i	i	0.316µM
COC(=O)Nc1nc2ccc(SC(C)C)cc2[nH]1	i	?	?	0.82µM	1.6µM	i
Cc1ccc(S(=O)(=O)Nc2nc3ccccc3nc2Nc2cccc(S(=O)(=O)N3CCCC3)c2)cc1	i	i	i	?	21µM	?
CCCCCCCCCCCC(=O)OCC(O)CO (stereo not drawn)	i	nt	nt	i	i	i[10 µM]
COc1ccc(-c2oc3ccc(N4CCOCC4)cc3c2C#Cc2ccc(N)cc2)cc1	nt	nt	i	?	5.8µM	nt
CN(C(=O)c1cccc(NC(=O)Cc2ccc(NC(=O)C3CCCN(C(=O)C4CCC4)C3)cc2)c1)C1CCCC1 (stereo not drawn)	nt	nt	i	i	i	nt
